BAZ2B block: BAZ2B (human) inhibition; AlphaScreen BAZ2B-H3K14Ac peptide displacement; Potency, µM (titrated, usually from 114 µM), for inactives: top-dose activity change, negative = inhibition, actives largely listed as inhibitors; hit rate 4.4% among 360,000; AID 504333; note: potency is the fitted concentration of half-maximal effect; % is set by controls: 0 for no effect and ±100 for the full control effect; nearly all actives have a fitted effect of over 60% in size
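AlphaScreen displacement: compounds (up to 110uM) incubated 30 min at room temperature with a preformed 50 nM BAZ2B/50 nM biotinylated H3K14Ac peptide complex in PBS pH 7.4 with Tween-20. Donor and acceptor beads at 10 ug/mL final added, 20 min light-protected before reading.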
HP1b binding inh: HP1-beta chromodomain-methylated histone interaction inhibition; hit rate 0.56% among 390,000; P83916; AlphaScreen HP1-beta / biotin-H3K9me3 peptide binding; Potency, µM (doses to about 114 µM), for the others: at the highest dose activity change, negative = inhibition, most hits filed as inhibitors; note: potency is the fitted concentration of half-maximal effect; nearly all actives have a fitted effect of over 70% in size
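HP1-beta protein (50 nM final) preincubated 30 min at room temperature with biotinylated H3(1-18)K9me3 peptide (50 nM) in PBS pH 7.4, 0.01% Tween-20, then compound added for 30 min. AlphaScreen streptavidin donor/nickel chelate acceptor beads (10 ug/mL final), 30 min dark, luminescence read.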
JMJD2A Tudor: blocks the human JMJD2A Tudor domain; AlphaScreen JMJD2A-Tudor / H3K4me3 peptide binding; Potency, µM (doses to about 114 µM), for the others: at the top dose activity change, negative = inhibition, hits mostly inhibitors; hit rate 4.4% among 390,000; note: potency is the fitted concentration of half-maximal effect; % is set by controls: 0 for no effect and ±100 for the full control effect; nearly all actives have a fitted effect of over 50% in size
Target sequence (O75164 whole entry, looked up, the tested form may be a part): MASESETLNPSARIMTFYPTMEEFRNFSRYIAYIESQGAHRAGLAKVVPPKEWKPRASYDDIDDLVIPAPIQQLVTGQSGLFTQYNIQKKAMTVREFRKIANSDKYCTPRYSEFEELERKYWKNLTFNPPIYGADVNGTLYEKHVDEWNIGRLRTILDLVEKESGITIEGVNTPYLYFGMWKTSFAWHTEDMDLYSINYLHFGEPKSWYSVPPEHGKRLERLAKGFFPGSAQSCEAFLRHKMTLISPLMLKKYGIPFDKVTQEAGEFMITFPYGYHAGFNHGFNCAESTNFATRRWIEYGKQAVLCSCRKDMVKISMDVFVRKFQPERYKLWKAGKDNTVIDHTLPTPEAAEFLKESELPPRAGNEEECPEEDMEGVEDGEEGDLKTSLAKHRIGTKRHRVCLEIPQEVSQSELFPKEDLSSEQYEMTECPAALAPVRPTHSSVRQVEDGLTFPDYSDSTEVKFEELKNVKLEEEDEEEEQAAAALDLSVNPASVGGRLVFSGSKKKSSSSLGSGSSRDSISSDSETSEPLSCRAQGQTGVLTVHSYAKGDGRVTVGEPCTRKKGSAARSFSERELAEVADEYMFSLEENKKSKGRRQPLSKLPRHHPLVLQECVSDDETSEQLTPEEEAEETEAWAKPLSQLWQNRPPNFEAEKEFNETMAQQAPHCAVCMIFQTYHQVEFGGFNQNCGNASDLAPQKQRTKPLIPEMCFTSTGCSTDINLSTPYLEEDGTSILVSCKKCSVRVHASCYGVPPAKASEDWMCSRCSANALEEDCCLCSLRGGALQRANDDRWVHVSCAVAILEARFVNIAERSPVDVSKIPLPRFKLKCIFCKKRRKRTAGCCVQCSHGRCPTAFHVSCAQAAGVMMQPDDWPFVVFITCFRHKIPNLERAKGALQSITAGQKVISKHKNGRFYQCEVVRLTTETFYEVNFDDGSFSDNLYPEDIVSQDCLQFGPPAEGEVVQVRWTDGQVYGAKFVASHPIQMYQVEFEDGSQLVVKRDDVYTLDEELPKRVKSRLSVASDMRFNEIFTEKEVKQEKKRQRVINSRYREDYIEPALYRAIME
PI5P4K alpha inh: blocks human PI5P4K alpha kinase activity; max response, %; PI5P4Kalpha enzyme, ADP-Glo luminescence, 60 min; active compounds read low; P48426; AID 652105; hit rate 1.2% among 330,000; active = max response of -50% or lower; inconclusive = between -30% and -50%; inactive = -30% or higher; note: value at the top dose of about 77 µM; % is set by controls: 0 for no effect and ±100 for the full control effect
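Compounds were pin-transferred onto PI5P4Kalpha and substrate in HEPES pH 7.4 buffer with EGTA, CHAPS and 5% DMSO. ATP (5 microM final) started the reaction, which ran 60 minutes at room temperature before ADP-Glo detection.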
L3MBTL1 inh: inhibitors of human L3MBTL1; AlphaScreen L3MBTL1–H3K9me1 peptide binding; Potency, µM (series often up to 57.1 µM), inactives show top-dose activity, negative = inhibition, usual class: inhibitors; hit rate 0.66% among 230,000; note: potency is the fitted concentration of half-maximal effect; % is set by controls: 0 for no effect and ±100 for the full control effect; nearly all actives have a fitted effect of over 60% in size
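Displacement of a biotinylated histone H3(1-15) peptide monomethylated at Lys9 (75 nM) from L3MBTL1 (50 nM) was measured by AlphaScreen after a 30 min room-temperature compound incubation; cefsulodin titration served as intraplate control.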
G9a block: blocks human histone lysine methyltransferase G9a; AID 504332; hit rate 8.8% among 350,000; Potency, µM (highest dose often 102 µM), for inactives: top-dose activity, negative = inhibition, actives largely listed as inhibitors; G9a H3K9 monomethylation, AlphaScreen, 2 h; Q96KQ7; note: potency is the fitted concentration of half-maximal effect; % is set by controls: 0 for no effect and ±100 for the full control effect; nearly all actives have a fitted effect of over 75% in size
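Enzyme 20 nM + cpd, 15 min RT; add b-H3K9 pep 500 nM / SAM 20 uM; 2 h RT; anti-H3K9me1 Ab 0.5 ug/mL + SA donor / anti-rabbit acceptor beads 20 ug/mL each, 10 min; AlphaScreen read.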
* marks the source's active call; other numbers are inactive results; ? = inconclusive; nt = no result given; [ ] = another dose, or the depositor's remark. Hits are enriched below; roughly 11% of the tested compounds scored in any of these assays. Unless noted, calls come from the whole dose curve; as a rule, active = well fitted inhibition curve with a large enough effect; inconclusive = small, poorly fitted or top-dose-only effect; inactive = no such curve, though single readings can be large or run the other way.

SMILES	BAZ2B block	HP1b binding inh	JMJD2A Tudor	PI5P4K alpha inh	L3MBTL1 inh	G9a block
Cc1c(Cl)cccc1NC(=S)NNc1ncc(C(F)(F)F)cc1Cl	-6%	-12%	-31%	nt	nt	71µM*
Cc1c(-c2nnc(SCC(=O)Nc3ccc(Cl)cc3)o2)nnn1-c1ccc(F)cc1	-5%	19%[57 µM]	-22%	nt	nt	16%[59 µM]
CSc1nc(=O)[nH]c2nc[nH]c12	nt	11%[57 µM]	-5%[57.1 µM]	nt	nt	nt
Cc1[nH]c2ccccc2c1C(c1ccncc1)N1CCN(c2ccccc2F)CC1 (centres undefined)	?	-22%	?	15	-12%	11µM*
CCn1c(Oc2ccc(F)cc2F)nc2c1c(=O)n(C)c(=O)n2C	-13%	1%	-17%	nt	nt	-1%[59 µM]
CSc1nnc(-c2cccs2)n1C	3%	-22%	?	-30	11%	3%
COc1ccccc1Cn1c(CNS(=O)(=O)c2c(C)cc(C)cc2C)nc2cccnc21	-20%	29%[57 µM]	-28%	nt	nt	17%[59 µM]
C=CCn1c(O)c(C2=c3ccccc3=NC2=O)c2ccccc21	6.3µM*	?	10µM*	-13	0%	6.3µM*
CCOC(=O)c1cc(S(=O)(=O)N2CCN(c3cc(C)ccc3C)CC2)[nH]n1	50µM*	-4%[57 µM]	-33%	nt	nt	4µM*
O=C(NC1CC(=O)N(c2cccc(F)c2)C1)c1ccc(S(=O)(=O)N2CCCCC2)cc1 (centres undefined)	-1%	14%	-8%	nt	nt	6%[59 µM]
Nc1nc(SCc2ccccc2)ns1	5%	?	79µM*	?	-18%[11.4 µM]	4µM*
S=C(NNC(=S)Nc1ccc(Cl)cc1)NNc1ccccc1	nt	nt	nt	-29	nt	nt
Cc1ccc(-c2n[nH]c(=S)n2/N=C/c2ccc(C)o2)cc1	?	3%	25µM*	0	-15%	0.89µM*
COc1ccc(NS(=O)(=O)c2ccccc2)cc1NS(=O)(=O)c1ccccc1	nt	nt	-16%	nt	nt	nt
COc1cccc(NC2=C(C#N)C(=O)NC(c3cccc(OC)c3O)S2)c1 (centres undefined)	-27%	22%	-8%	?	-5%	45µM*
O=C(O)CSc1nc2sc3c(c2c(=O)n1Cc1ccccc1)CCCCC3	-12%	9%	-16%	-1	nt	4%
CC(C)Oc1ccc(OCCSc2nc3ccccc3n2CC(=O)O)cc1	-29%	14%	-15%	-4	2%	50µM*
CC[C@]12C(=O)N(C)C[C@H]([C@@H]3C(=O)N(Cc4ccccc4)C(=O)[C@@H]31)N2C(=O)c1ccc(C(F)(F)F)cc1	nt	30%	-13%	0	nt	nt
COc1cccc(NC(=S)/C(=C(\[O-])c2cc(C)n(-c3ccccc3F)c2C)[n+]2ccc(N(C)C)cc2)c1	40µM*	-18%	25µM*	-17	nt	35µM*
Nc1ccc2nc(CCCO)[nH]c2c1	50µM*	34%	-10%	-2	nt	28µM*
CC(=O)Nc1ccc2nc3c(=O)[nH]c(=O)[nH]c3nc2c1	?	28%	-33%	nt	nt	?
COC(=O)c1c(-c2cccs2)csc1NC(=O)c1ccc(C(C)(C)C)cc1	-11%	-13%	?	nt	nt	1.8µM*
CN(C)c1ccc(Nc2ncnc3ccc(Br)cc23)cc1	45µM*	?	45µM*	-19	-27%	10µM*
COc1ccc(Nc2nnc(SCC(=O)c3cc4ccccc4o3)s2)cc1	?	8%	-23%	?	nt	-134%[59 µM]
CCOc1ccc(/C=C/C(=O)c2c(O)cc(C)oc2=O)cc1	-35%	13%	-30%	-6	-9%	?
SMILES	BAZ2B block	HP1b binding inh	JMJD2A Tudor	PI5P4K alpha inh	L3MBTL1 inh	G9a block
CC1(C)C(c2ccco2)=[N+]([O-])C2(CCCCC2=O)N1O (centres undefined)	-4%	52%	17%	-5	-3%	?
CSc1ccc(CNC(=O)CCc2c(C)nn(-c3ccc(N4CCCC4)nn3)c2C)cc1	56µM*	-12%	-27%	nt	nt	6%[59 µM]
CCCOc1ccc(-c2nc(SCC(=O)c3ccc(Cl)cc3)n[nH]2)cc1	-21%	42%	?	nt	nt	14µM*
COC(=O)c1ccc2c(=O)n(-c3ccccc3)c(SCN3C(=O)c4ccccc4C3=O)nc2c1	-1%	50%	3%	-2	4%	28µM*
CCC(C)NCCOCCOc1ccc(C)cc1Br (centres undefined)	56µM*	?	2.5µM*	nt	3%	?
Cc1[nH]n(-c2ccccc2)c(=O)c1N=Nc1c(O)cc(S(=O)(=O)N(C)C)c2ccccc12	7.9µM*	18µM*	20µM*	-8	7.9µM*	3.5µM*
Brc1cccc(OCCN2CCCCC2)c1	?	?	20µM*	3	-1%	7.1µM*
CCOC(=O)c1c(C)[nH]c(C)c1C(=O)COC(=O)/C=C/c1ccccc1[N+](=O)[O-]	nt	?	89µM*	6	-9%	nt
COc1cc(OC)cc(-n2c(=O)c3ccccc3n(CC(=O)NCCc3ccc(OC)c(OC)c3)c2=O)c1	4%	29%	-12%	nt	nt	6%[59 µM]
CCOc1ccc(NC(=O)[C@H]2O[C@@H]3OC(C)(C)O[C@@H]3[C@H]3OC(C)(C)O[C@H]32)cc1	-3%	39%	-7%	nt	nt	7%[59 µM]
c1ccc(-c2csc(Nc3ccc4c(c3)OCCO4)n2)cc1	50µM*	-52%	71µM*	4	nt	11µM*
Cc1cc(C)c2nc(-c3ccccn3)cc(C(=O)NCCc3ccc(S(N)(=O)=O)cc3)c2c1	9%	15%	-17%	-28	nt	35µM*
Cn1c(=O)c(-c2ccc(Cl)cc2)nc2cnc(N3CCOCC3)nc21	nt	nt	nt	nt	nt	7%[0.501 µM]
O=C(Nc1ccccc1C(=O)OCc1cc(=O)n2c3c(sc2n1)CCCC3)c1ccc(F)cc1	-9%	35%	-3%	nt	nt	15%[59 µM]
Cc1ccc(/C([O-])=C(/C(=S)NCc2ccc3c(c2)OCO3)[n+]2ccc(N(C)C)cc2)c(C)c1	?	-19%	?	1	nt	50µM*
Cc1ccc2nc(SCC(=O)c3ccccc3)nc(=O)n2c1	-4%	27%	-7%	0	-17%	-16%[0.501 µM]
Cc1cc(=O)n2c(C(=O)Nc3ccc(C)c(Cl)c3)c(C(=O)Nc3ccccc3)sc2n1	-5%	17%	-11%	nt	nt	?
O=S(=O)(c1ccc(OC(F)(F)F)cc1)N1CCN(c2nc(-c3cccs3)nc3ccccc23)CC1	nt	38%	0%	nt	nt	nt
COc1cccc(NS(=O)(=O)c2ccc3c(c2)[C@H]2C=CC[C@H]2[C@@H](c2ccccc2Cl)N3)c1	0%	19%	-24%	nt	nt	?
C/C(=N\Nc1nncc2ccccc12)c1ccc(O)cc1	?	-4%	?	2	nt	?
